Results as given in PubChem BioAssay (NCI).
The panel holds about 83,000 compounds, 20% with a hit somewhere; the sample as a whole holds those more often.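 48-hour exposure, single concentration, 96-well plates; percent growth endpoint where 0 means no net growth. Active: below 10.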 Values without a mark were called inactive. Calls of active or inactive are those of the source.

Tested on: SF-268 CNS
Experiment: NCI-60 one-dose screen, 48 h (100 = growth as untreated, 0 = no growth, -100 = all killed)
Settings: 10 µM

SMILES	growth
O=C(/C=C/c1ccc(Br)cc1)c1nc2ccccc2n1Cc1ccc(Br)cc1	29.9%
COC(=O)CCn1c(-c2ccc(-n3cc(-c4ccc(O[C@H]5O[C@@H]6OC7(C)CC[C@H]8[C@H](C)CC[C@@H]([C@H]5C)[C@@]68OO7)cc4)nn3)cc2)nc2ccccc21	31.8%
CC1=C(C=O)C2=C(C)C3(CC3)[C@@](C)(O)C(=O)C2=C1	36.2%
N#C[Se]CC(=O)Nc1cccc(C(F)(F)F)c1	2.88% (active)
CCC[Se]C(=O)c1ccc(C(=O)[Se]CCC)s1	3.6% (active)
C[C@H]1[C@@H](CC(=O)N[C@@H](Cc2coc3ccccc23)B(O)O)O[C@@H]2OC3(C)CC[C@H]4[C@H](C)CC[C@@H]1[C@@]24OO3	20.4%
O=C(/C=C/c1ccco1)c1nc2ccccc2n1Cc1ccc(F)cc1	63.4%
COC(=O)C[C@](O)(CCC(C)C)C(=O)O[C@H]1C(OC)=C[C@@]23CCCN2CCc2cc4c(cc2[C@@H]13)OCO4	-21.7% (active)
C[C@H]1[C@H](OC(=O)CCC(=O)N(CCCc2cn(-c3ccc(C#N)cc3)nn2)CCNc2ccnc3cc(Cl)ccc23)O[C@@H]2OC3(C)CC[C@H]4[C@H](C)CC[C@@H]1[C@@]24OO3	54.9%
